{"source": "PubChem BioAssay (Tox21)", "note": "Records with an inconclusive call do not appear. Active and inactive are the calls of the source. The call rests on the fitted dose curve; in most records, active means well fitted activation curve with a large enough effect in the signal ratio in the repeat runs (not every such curve was filed as active); inconclusive means weak or mixed curves, or effect the other way; inactive means no such curve, though single readings can be large or run the other way; the % refers to the signal ratio. On the % scale 0 is the no-effect control and ±100 the full control effect.", "data": [{"molecular_target": "Peroxisome proliferator-activated receptor gamma (Homo sapiens) (UniProt P37231)", "sequence (P37231 whole entry, looked up)": "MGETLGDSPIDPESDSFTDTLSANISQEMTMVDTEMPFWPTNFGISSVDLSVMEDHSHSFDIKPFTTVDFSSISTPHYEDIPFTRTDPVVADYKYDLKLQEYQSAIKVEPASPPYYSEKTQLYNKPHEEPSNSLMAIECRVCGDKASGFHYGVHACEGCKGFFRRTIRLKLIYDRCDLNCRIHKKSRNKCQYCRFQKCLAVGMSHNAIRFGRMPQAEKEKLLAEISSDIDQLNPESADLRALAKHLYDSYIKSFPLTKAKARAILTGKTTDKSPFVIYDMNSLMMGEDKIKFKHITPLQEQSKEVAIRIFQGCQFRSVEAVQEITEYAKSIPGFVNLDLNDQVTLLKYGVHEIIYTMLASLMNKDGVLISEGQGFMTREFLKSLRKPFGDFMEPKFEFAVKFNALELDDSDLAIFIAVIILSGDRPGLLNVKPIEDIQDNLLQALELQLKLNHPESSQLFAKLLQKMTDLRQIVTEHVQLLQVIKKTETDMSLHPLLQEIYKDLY", "experiment": "qHTS assay to identify small molecule agonists of the peroxisome proliferator-activated receptor gamma (PPARg) signaling pathway (AID 743094)", "conditions": "HEK293H PPARg-UAS-bla, beta-lactamase FRET ratio, 17 h; series mostly up to 57 µM; activation: at the top concentration", "from_the_text": "U.S. Tox21 Program National Center for Advancing Translational Sciences [NCATS] NIH Chemical Genomics Center [NCGC] U.S. Environmental Protection Agency [EPA] National Institutes of Environmental Health Sciences [NIEHS] National Toxicology Program [NTP] U.S. Food and Drug Administration [FDA] Tox21 Assay Overview: The peroxisome proliferator-activated receptors (PPARs) are lipid-activated transcription factors of the nuclear receptor superfamily with three distinct subtypes namely PPAR alpha, PPAR delta (also called PPAR beta) and PPAR gamma (PPARg). All these subtypes heterodimerize with Retinoid X receptor (RXR) and these heterodimers regulate transcription of various genes. PPAR-gamma receptor (glitazone receptor) is involved in the regulation of glucose and lipid metabolism. To identify the compounds that activate PPAR-gamma signaling, GeneBLAzer PPAR gamma UAS-bla HEK293H cell line (Invitrogen, Carlsbad, CA, USA) containing a beta-lactamase reporter gene under control of the control of an upstream activator sequence (UAS) stably integrated into HEK293H cells was used to screen Tox21 compound library.\nTox21 Assay Protocol Summary: PPARg-bla cells were dispensed at 3000 cells/6uL/well in 1536-well black wall/clear bottom plates using a Multidrop Combi (Thermo Fisher Scientific, Waltham, MA) dispenser. After the assay plates were incubated at 37C and 5% CO2 for 5 h, 23 nL of compounds dissolved in DMSO, positive controls or DMSO only was transferred to the assay plate by a Pintool station (Kalypsys, San Diego, CA). The assay plates were incubated at 37C for 17 h. After 1 uL of LiveBLAzerTM B/G FRET substrate was added using a Bioraptr Flying Reagent Dispenser (FRD) workstation (Beckman Coulter, Indianapolis, IN, USA), the plates were incubated at room temperature for 1 h, and fluorescence intensity was measured by an Envision plate reader (PerkinElmer, Shelton, CT).", "values": [{"smiles": "CCNC(=S)NCC", "outcome": "inactive"}, {"smiles": "C=CCc1ccc(OC)c(OC)c1", "outcome": "inactive"}, {"smiles": "CC(=O)OC1CC(C)OC(C)O1", "note": "(stereo not given)", "outcome": "inactive"}, {"smiles": "CC(C)(C)c1cc(Cc2cc(C(C)(C)C)c(O)c(C(C)(C)C)c2)cc(C(C)(C)C)c1O", "outcome": "inactive"}, {"smiles": "CN(C)CCOC(=O)COc1ccc(Cl)cc1", "outcome": "inactive"}, {"smiles": "OCc1cccc(Oc2ccccc2)c1", "activation": "0.211% [at 78.9 µM] (inactive)"}, {"smiles": "O=C1c2ccccc2CCc2ccccc21", "activation": "1.4% [at 78.9 µM] (inactive)"}, {"smiles": "Cc1ccc([N+](=O)[O-])cc1S(=O)(=O)O", "outcome": "inactive"}, {"smiles": "C=CC[N+](C)(C)CC=C", "outcome": "inactive"}, {"smiles": "CCO[Si](CCCN)(OCC)OCC", "outcome": "inactive"}, {"smiles": "CC(C)CC(C)O", "note": "(stereo not given)", "outcome": "inactive"}, {"smiles": "COc1ccc(OC)cc1", "outcome": "inactive"}, {"smiles": "COc1ccc([N+](=O)[O-])cc1N", "outcome": "inactive"}, {"smiles": "CCCCC(C=O)CC", "note": "(stereo not given)", "outcome": "inactive"}, {"smiles": "CCCCCC(=O)O", "outcome": "inactive"}, {"smiles": "CC1(C)NC(=O)NC1=O", "outcome": "inactive"}, {"smiles": "NC(=S)NNC(N)=S", "outcome": "inactive"}, {"smiles": "CC(C)CC(=O)CC(C)CC(C)C", "note": "(stereo not given)", "outcome": "inactive"}, {"smiles": "CC(CCO)CC(C)(C)C", "note": "(stereo not given)", "outcome": "inactive"}, {"smiles": "N#Cc1ccccc1", "outcome": "inactive"}, {"smiles": "C=C(C)C(=O)OCC(C)C", "outcome": "inactive"}, {"smiles": "CCCCCCCCCCCCCCCCO", "outcome": "inactive"}, {"smiles": "COCCOC(=O)c1ccccc1C(=O)OCCOC", "outcome": "inactive"}, {"smiles": "CC(CCl)OP(=O)(OC(C)CCl)OC(C)CCl", "note": "(stereo not given)", "outcome": "inactive"}, {"smiles": "CC(C)OC(=O)COc1ccc(Cl)cc1Cl", "outcome": "inactive"}, {"smiles": "COc1ccccc1OCC(O)CO", "note": "(stereo not given)", "outcome": "inactive"}, {"smiles": "COC(=O)c1cccnc1", "outcome": "inactive"}, {"smiles": "CNC(=S)N(C)C", "outcome": "inactive"}, {"smiles": "O=C(O)CCCCCCCCC(=O)O", "outcome": "inactive"}, {"smiles": "OCc1ccccc1", "outcome": "inactive"}, {"smiles": "C[C@]12CC[C@@H]3c4ccc(O)cc4CC[C@H]3[C@@H]1C[C@@H](O)[C@@H]2O", "outcome": "inactive"}, {"smiles": "Cc1ccc(S(=O)(=O)N=C=O)cc1", "outcome": "inactive"}, {"smiles": "CSc1ccc(Cl)cc1", "outcome": "inactive"}, {"smiles": "CC(C)OP(=O)(CP(=O)(OC(C)C)OC(C)C)OC(C)C", "activation": "-0.343% (inactive)"}, {"smiles": "COc1ccc(C)cc1N", "outcome": "inactive"}, {"smiles": "CC(=O)OCCOC(C)=O", "outcome": "inactive"}, {"smiles": "COc1cc(OC)c(C(=O)CCCN2CCCC2)c(OC)c1", "outcome": "inactive"}, {"smiles": "CCOC(=O)n1ccn(C)c1=S", "outcome": "inactive"}, {"smiles": "COc1ccc(CCC(C)=O)cc1", "activation": "3.73% (inactive)"}, {"smiles": "CCOCC(=O)O", "outcome": "inactive"}]}]}
